# Results: PubChem BioAssay AID2315 (National Center for Advancing Translational Sciences (NCATS), 2010)
# Screen size: about 290,000 compounds; about 27,000 (9.3%) were called active. No stated cut-off is given here; in the data, active means inhibition mostly above about 28% (no sharp cut-off); inactive means mostly below about 43%. Only a selection was taken, and actives are over-represented in it overall.
# Test: A qHTS for Small Molecule Inhibitors of Shiga Toxin; further: 0% is about no effect
# Settings: Vero cells, Shiga toxin protein synthesis inhibition reporter; at 38.7 µM, hits give high values
row,SMILES,inhibition
1,COC(=O)c1ccc(CSc2nncn2N)cc1,26.1% (inactive)
2,CC(C)(CCl)C(=O)Nc1ccc(Sc2ccc(F)cc2)cc1,83% (active)
3,Cn1nccc1C(=O)NC1CCCc2c1cnn2-c1ccccc1F (centres undefined),-4.18% (inactive)
4,CC(=O)Nc1cccc(/C(C)=N/NC(=O)c2ccccc2Cl)c1,22% (inactive)
5,c1ccc(-c2cc(-c3ccccc3)[nH]n2)cc1,129% (active)
6,Cc1ccc(CN2CCN(c3ncccn3)CC2)c(C)c1,6.99% (inactive)
7,O=S(=O)(c1ccccc1)N1CN(Cc2ccc(F)cc2)c2nc3ccccc3nc21,45.9% (active)
8,C=CCNc1nc(N)c([N+](=O)[O-])c(NC2CCCCC2)n1,14.1% (inactive)
9,CCOCCCNC(=S)Nc1ccc2nc(N3CCN(CC)CC3)cc(C)c2c1,4.52% (inactive)
10,CC(=O)N(C)c1ccc(NC(=O)C(F)(F)F)cc1,13.5% (inactive)
11,Cc1cccc(CSc2nnc(Cn3c(=O)sc4ccccc43)n2C)c1,-3.45% (inactive)
12,Cc1cccc(C(=O)NCCCN2CCCC2=O)c1,-5.25% (inactive)
13,COc1ccc(CNC(=O)C2CCN(C(=O)c3ccco3)CC2)cc1,-12.4% (inactive)
14,COc1ccc(CN2CC(C(=O)NC3CCCCC3)CC2=O)cc1 (centres undefined),-6.86% (inactive)
15,O=C(N/N=C\c1cc2c(cc1Cl)OCO2)c1ccc(Br)s1,-3.59% (inactive)
16,NC(=O)c1cc(S(=O)(=O)N2CCCC2)ccc1OCc1ccc(F)cc1,-10.2% (inactive)
17,Cc1occc1C(=O)Nc1cccc(Cn2cccn2)c1,39.7% (inactive)
18,COc1cc(/C=N\NC(=O)C2C(=O)NCC2c2ccccc2)cc(OC)c1O (centres undefined),-11.2% (inactive)
19,Nc1nc(SCc2cccc(Br)c2)n[nH]1,14.2% (inactive)
20,O=S(=O)(NC1CC1)c1ccc(F)c(F)c1,20.3% (inactive)
21,Cc1cccc(CN2CCC(n3nccc3NC(=O)c3ccccc3C)CC2)n1,-8.84% (inactive)
22,COc1cc(CN2CCCN(C)CC2)c([N+](=O)[O-])cc1OC,-4.36% (inactive)
23,O=[N+]([O-])c1ccc2c(c1)Nc1nc3ccccc3nc1N2,119% (active)
24,CCOc1ccccc1-c1cc(C(=O)N/N=C(\C)c2cccnc2)c2ccccc2n1,-30.4% (inactive)
25,Cc1ccc(C(=O)N/C(=C\c2cn(C)c3ccccc23)C(=O)N2CCN(C)CC2)cc1,-1.79% (inactive)
26,CCCNC(=O)c1c(Cl)cnn1-c1ccc(C)cc1,59.9% (active)
27,O=[N+]([O-])c1ccccc1NCc1ccccc1Cl,8.89% (inactive)

row,SMILES,inhibition
1,O=C(Nc1ccncc1)c1cc2ccccc2o1,57.4% (active)
2,CC1CCCCC1NC(=O)c1cn(C)c2ccc(S(=O)(=O)N3CCOCC3)cc2c1=O (centres undefined),-15.7% (inactive)
3,Cc1ccc(SCCN2C(=O)NC(C)(C)C2=O)cc1,5.57% (inactive)
4,O=C1CCC(=O)N(c2ccccc2)N1,-5.13% (inactive)
5,O=C(CSCc1c(F)cccc1Cl)NCC1CCCO1 (centres undefined),-5.03% (inactive)
6,O=C(Nc1ccc(-c2cscn2)cc1)C1CCCN(Cc2ccc(CO)o2)C1 (centres undefined),7.25% (inactive)
7,CC(C)C(=O)NCc1cc(-c2ccc(Cl)cc2)no1,10.8% (inactive)
8,O=C(Cc1cccs1)N1CCCC(c2nc(-c3ccc(S(=O)(=O)N4CCCC4)cc3)no2)C1 (centres undefined),-10.3% (inactive)
9,Cc1ccc(C(=O)NC(=S)NCCN2CCOCC2)cc1,57.3% (active)
10,Brc1ccccc1CN1CCC(Cc2ccccc2)CC1,14.5% (inactive)
11,CCOC(=O)C(C)n1cnc2c(nnn2-c2ccc(F)cc2)c1=O (centres undefined),18.3% (inactive)
12,CC(=O)Nc1ccc(-c2cn3cccnc3n2)cc1,52.4% (active)
13,CC(C)(C)NC(=O)Cn1cnc([N+](=O)[O-])n1,-6.78% (inactive)
14,COc1ccc(N2CCN(C3CCCCC3NS(=O)(=O)c3ccccc3)CC2)cc1 (centres undefined),-5.29% (inactive)
15,COc1cc(CNCc2ccc3c(c2)OCO3)c([N+](=O)[O-])cc1OC,16.9% (inactive)
16,CCC1=NN2C(=N)/C(=C/c3cc(C)n(-c4ccccc4)c3C)C(=O)N=C2S1,6.12% (inactive)
17,CCCOC(=O)Nc1ccccc1C(N)=O,-12.3% (inactive)
18,S=C(Nc1ccc2c(c1)OCO2)N1CCCC1,87.4% (active)
19,O=C(CNC(=O)Cc1ccccc1)N=Nc1c(O)[nH]c2ccc(Br)cc12,3.9% (inactive)
20,O=C(CCN1C(=O)[C@H]2CC=CC[C@H]2C1=O)NCc1nc(-c2ccccc2)no1,24.8% (inactive)
21,CC(=O)Nc1c2c(nn1-c1ccc(C)cc1C)CS(=O)C2 (centres undefined),-1.19% (inactive)
22,CC(=O)Nc1ccc(C(=O)Nc2nc(-c3cc(C)n(Cc4ccccc4)c3C)cs2)cc1,-6.21% (inactive)
23,Cc1ccccc1NC(=O)CCOc1ccccc1,58% (active)
24,COc1ccc(/C(O)=C2/C(=O)C(=O)N(c3nc(C)c(C)s3)C2c2ccco2)cc1 (centres undefined),30.6% (inactive)
25,COc1ccccc1S(=O)(=O)c1c(C)cc(C)[nH]c1=O,-2.84% (inactive)
26,O=C(Nc1nnc(SCc2ccc(Cl)cc2Cl)s1)C1COc2ccccc2O1 (centres undefined),-4.34% (inactive)
27,COc1ccc(OC)c(NC(=O)CSc2nc(-c3ccccc3)cc(=O)[nH]2)c1,-4.35% (inactive)
